Test results from PubChem BioAssay (NCATS).
“And” between values parts separate entries of the source, which are not always exact repeats. Identical values can stand only once. Inconclusive results are not listed. The source made the active and inactive calls. Calls follow the shape of the full dose curve.

experiment: qHTS Assay for Lipid Storage Modulators (AID 1519); conditions: Drosophila S3 cells, BODIPY lipid droplet/cell ratio, laser cytometry; at 25.7 µM (top of the series); cells loaded with oleic acid; as to activity change, negative = inhibition: % is scaled to controls: 0 for no effect and ±100 for the full control effect
How it was run: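 Cells seeded at 5,000 per well were treated with compounds over a concentration series and loaded with oleic acid (400 uM, as added). Lipid droplet fluorescence (488 nm excitation, 500-530 nm channel) was read by laser-scanning cytometry and normalized to 20 uM Triacsin C.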

| SMILES | activity change, negative = inhibition |
| --- | --- |
| CC(C)c1cccc(C(C)C)c1O | -0.519% (inactive) |
| O=C(CCCN1CCC2(CC1)C(=O)NCN2c1ccccc1)c1ccc(F)cc1 | -0.907% (inactive) |
| O=c1oc2ccccc2c(O)c1Cc1c(O)c2ccccc2oc1=O | 0.983% (inactive) |
| O=c1[nH]oc2c1CCNC2 | -3.52% (inactive) |
| COc1ccc2c(c1)C13CCCC[C@@H]1C(C2)N(C)CC3 (some centres undefined) | -0.828% (inactive) |
| CCC1(CC)C(=O)C=CNC1=O | -2.39% (inactive) |
| Cn1c(=O)c2[nH]cnc2n(C)c1=O | -0.949% (inactive) and -1.67% (inactive) |
| Cc1ccc(C(=O)c2ccc(CC(=O)O)n2C)cc1 | -1.39% (inactive) |
| O=C(O)CCCc1ccc(N(CCCl)CCCl)cc1 | 2.25% (inactive) |
| COc1cc(-c2ccc(=O)[nH]n2)ccc1OC(F)F | -2.55% (inactive) |
| COc1c2c(cc3c1OCO3)CCN(C)C2 | 1.64% (inactive) |
| CNC(C)(C)Cc1ccccc1 | -3.38% (inactive) |
| CC[N+](CC)(CC)CCOc1cccc(OCC[N+](CC)(CC)CC)c1OCC[N+](CC)(CC)CC | 0.548% (inactive) |

same assay, conditions: Drosophila S3 cells, BODIPY lipid droplet/cell ratio, laser cytometry; at 57.5 µM (top of the series); cells loaded with oleic acid

| SMILES | activity change, negative = inhibition |
| --- | --- |
| O=C(CCCN1CCC2(CC1)C(=O)NCN2c1ccccc1)c1ccc(F)cc1 | 7.99% (inactive) |
| COP(=S)(OC)Oc1ccc(SC)c(C)c1 | 5.63% (inactive) |
| O=c1[nH]oc2c1CCNC2 | -0.0762% (inactive) and 5.91% (inactive) |
| C=C(C)[C@H]1CN[C@H](C(=O)O)[C@H]1CC(=O)O | 0.0201% (inactive) |
| CC(NC(C)(C)C)C(=O)c1cccc(Cl)c1 (centres undefined) | 9.02% (inactive) and 0.884% (inactive) |
| Clc1cccc(SC2CCNCC2)n1 | -5.67% (inactive) |
| CN1C(=O)CCS(=O)(=O)C1c1ccc(Cl)cc1 (centres undefined) | 6.74% (inactive) and -0.559% (inactive) |
| CC(C)(C)NCC(O)c1ccccc1Cl (centres undefined) | 6.93% (inactive) and 0.29% (inactive) |
| Cc1ncsc1CCCl | 4.7% (inactive) |
| C[C@]12CCC(=O)C=C1CC[C@@H]1[C@@H]2CC[C@]2(C)C(=O)CC[C@@H]12 | 0.917% (inactive) |
| CCC1(CC)C(=O)C=CNC1=O | 5.04% (inactive) |
| Cn1c(=O)c2[nH]cnc2n(C)c1=O | 8.67% (inactive) |
| COc1cc(OC)c(OC)cc1C=O | 10.2% (inactive) |
| NC(=O)c1cc([N+](=O)[O-])cc([N+](=O)[O-])c1 | 2.42% (inactive) |
| O=C(O)CCCc1ccc(N(CCCl)CCCl)cc1 | 2.66% (inactive) |
| c1ccc2c(c1)sc1ccccc12 | 7.62% (inactive) |
| O=P1(N(CCCl)CCCl)NCCCO1 (centres undefined) | 0.148% (inactive) |
| CCCCC/C=C\C/C=C\C/C=C\C/C=C\CCCC(=O)NCC(=O)O | -0.69% (inactive) |
| CC(C)N(CCC(C(N)=O)(c1ccccc1)c1ccccn1)C(C)C (centres undefined) | 4.57% (inactive) and -1.93% (inactive) and 1.94% (inactive) |
| O=C1c2ccccc2C(=O)c2ccccc21 | 11.7% (inactive) |
| CNC(C)(C)Cc1ccccc1 | 12% (inactive) |
| NC(=O)CS(=O)C(c1ccccc1)c1ccccc1 (centres undefined) | 4.67% (inactive) |

same assay, conditions: Drosophila S3 cells, BODIPY lipid droplet/cell ratio, laser cytometry; measured here: cell count channel max response; cells loaded with oleic acid

| SMILES | max response |
| --- | --- |
| CC(C)c1cccc(C(C)C)c1O | -4.81% |
| O=C(CCCN1CCC2(CC1)C(=O)NCN2c1ccccc1)c1ccc(F)cc1 | -5.72% and 5.19% |
| O=c1oc2ccccc2c(O)c1Cc1c(O)c2ccccc2oc1=O | -11.3% |
| COP(=S)(OC)Oc1ccc(SC)c(C)c1 | 23% |
| O=c1[nH]oc2c1CCNC2 | -6.88% and 7.61% and 14.4% |
| C=C(C)[C@H]1CN[C@H](C(=O)O)[C@H]1CC(=O)O | -9.16% |
| CC(NC(C)(C)C)C(=O)c1cccc(Cl)c1 (centres undefined) | 11.7% and -20.3% |
| Clc1cccc(SC2CCNCC2)n1 | -24.9% |
| CN1C(=O)CCS(=O)(=O)C1c1ccc(Cl)cc1 (centres undefined) | 18.4% and 40.6% |
| CC(C)(C)NCC(O)c1ccccc1Cl (centres undefined) | -1.25% and 42.1% |
| Cc1ncsc1CCCl | 0.112% |
| C[C@]12CCC(=O)C=C1CC[C@@H]1[C@@H]2CC[C@]2(C)C(=O)CC[C@@H]12 | 67.2% |
| COc1ccc2c(c1)C13CCCC[C@@H]1C(C2)N(C)CC3 (some centres undefined) | -8.06% |
| CCC1(CC)C(=O)C=CNC1=O | -5.28% and 19.1% |
| Cn1c(=O)c2[nH]cnc2n(C)c1=O | -7.33% and -5.65% and 13.2% |
| Cc1ccc(C(=O)c2ccc(CC(=O)O)n2C)cc1 | -5.63% |
| COc1cc(OC)c(OC)cc1C=O | 14.2% |
| NC(=O)c1cc([N+](=O)[O-])cc([N+](=O)[O-])c1 | 0.174% |
| O=C(O)CCCc1ccc(N(CCCl)CCCl)cc1 | -7.28% and 5.28% |
| c1ccc2c(c1)sc1ccccc12 | -5.03% |
| COc1cc(-c2ccc(=O)[nH]n2)ccc1OC(F)F | -17.6% |
| O=P1(N(CCCl)CCCl)NCCCO1 (centres undefined) | -27.9% |
| CCCCC/C=C\C/C=C\C/C=C\C/C=C\CCCC(=O)NCC(=O)O | 64.5% |
| CC(C)N(CCC(C(N)=O)(c1ccccc1)c1ccccn1)C(C)C (centres undefined) | 23.6% and -10.4% and -17.4% |
| COc1c2c(cc3c1OCO3)CCN(C)C2 | 2.73% |
| O=C1c2ccccc2C(=O)c2ccccc21 | 14.4% |
| CNC(C)(C)Cc1ccccc1 | -19% and 14.2% |
| CC[N+](CC)(CC)CCOc1cccc(OCC[N+](CC)(CC)CC)c1OCC[N+](CC)(CC)CC | -4.51% |
| NC(=O)CS(=O)C(c1ccccc1)c1ccccc1 (centres undefined) | 3.09% |
